12 compounds from PubChem BioAssay (Tox21) can be followed below.

The nature of assay [1]: A CellTox Green Cytotoxicity Assay to monitor cytotoxicity in HepG2 cells - 8 hour (AID 1224890). Note: nearly all actives have a fitted effect of over 45% in size. Note: potency is the fitted concentration of half-maximal effect. In outline: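 Real-time, homogeneous cytotoxicity readout: dead-cell DNA staining by CellTox Green in HepG2 monolayers, fluorescence measured at timed intervals up to 40 h of continuous compound exposure.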
The nature of assay [2]: qHTS assay to identify small molecule antagonists of the estrogen receptor alpha (ER-alpha) signaling pathway using the BG1 cell line in the presence of 0.1 nM 17-beta-estradiol - cell viability counter screen (AID 1259241). Note: nearly all actives have a fitted effect of over 40% in size. Note: potency is the fitted concentration of half-maximal effect. In outline:
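CellTiter-Fluor read (30 min, 37C) on ER-alpha/ERE-luc VM7Luc4E2 cells; 22 hr compound treatment; agonist 0.1 nM E2 final; same-well multiplex.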

The nature of assay [3]: qHTS assay to identify small molecule antagonists of the androgen receptor (AR) signaling pathway using the MDA cell line in the presence of 0.5 nM R1881 - cell viability counter screen (AID 1259242). Note: nearly all actives have a fitted effect of over 45% in size. Summed up: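 Cytotoxicity toward MDA-kb2 cells is measured by CellTiter-Fluor live-cell protease fluorescence after 16 hr compound exposure at 37C in the presence of 0.5 nM R1881 stimulator.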

Assay [4] addresses Estrogen receptor (Homo sapiens) (UniProt P03372). The experiment in a line: qHTS assay to identify small molecule antagonists of the estrogen receptor alpha (ER-alpha) signaling pathway using the BG1 cell line in the presence of 0.1 nM 17-beta-estradiol (AID 1259244). Note: nearly all actives have a fitted effect of over 50% in size. Summed up:
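After 5 days in hormone-depleted medium (charcoal-stripped serum, no phenol red), VM7Luc4E2 cells were seeded, incubated 24 h, then co-treated with compound and 0.1 nM (final) estradiol for 22 h before luminescence detection.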

A short description of assay [5]: qHTS assay to identify small molecule HDAC inhibitors (AID 1259364). Note: top concentration of the series differs between compounds; nearly all actives have a fitted effect of over 45% in size. In outline:
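Homogeneous cell-based luminescent assay of endogenous class I/II HDAC activity; HCT-116 cells, 2 h compound exposure, 30 min HDAC-Glo development at RT.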

A short description of assay [6]: qHTS assay to identify small molecule agonists of the sonic hedgehog signaling (Shh) pathway - cell viability counter screen (AID 1259366). Note: nearly all actives have a fitted effect of over 50% in size. In outline:
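Fluorescence from CellTiter-Fluor reports live cells in this counter screen. NIH/3T3-derived Gli1-Luc reporter cells receive test compounds for 24hr at 37C; reagent goes in at 23hr.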

The nature of assay [7]: qHTS assay to identify small molecule antagonists of the sonic hedgehog signaling (Shh) pathway - cell viability counter screen (AID 1259367). Note: nearly all actives have a fitted effect of over 55% in size. Summed up:
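NIH/3T3-derived Gli1-Luc reporter cells (2,000 per well) rested 4 hr at 37 C, then received DMSO compounds plus conditioned medium. After 23 hr of treatment, CellTiter-Fluor was added for 1 hr at 37C and fluorescence read.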

A short description of assay [8]: qHTS assay to identify small molecule agonists of the sonic hedgehog signaling (Shh) pathway (AID 1259368; calls by dose curve;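 note: NIH/3T3-derived 3T3Gli1-Luc cells carrying a stable Gli1-driven firefly luciferase reporter; series mostly up to about 92 µM; nearly all actives have a fitted effect of over 15% in size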). Summed up: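 Steps: seed 3T3 Gli1-Luc cells, incubate 4 hr at 37 C, pin-transfer compounds in DMSO alongside a positive control, incubate 24 hr, add luciferase detection reagent, wait 30 min at room temperature, read luminescence.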
Assay [9] is described as follows: qHTS assay to identify small molecule antagonists of the sonic hedgehog signaling (Shh) pathway (AID 1259369; calls by dose curve; note: nearly all actives have a fitted effect of over 45% in size). Summed up:
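Inhibition of Shh signalling is measured as reduced Gli1-response-element firefly luciferase output in an NIH/3T3-derived stable reporter clone stimulated with conditioned medium for 24hr.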

Assay [10] is described as follows: qHTS assay to identify small molecule agonists of the androgen receptor (AR) signaling pathway in the presence of an antagonist - cell viability counter screen (AID 1259379). Note: nearly all actives have a fitted effect of over 25% in size. Note: potency is the fitted concentration of half-maximal effect. Summed up: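 Fluorescence from CellTiter-Fluor, added after 15 hr and read 1 hr later, gave cell viability. Cells were MDA-kb2 exposed to compounds (15 concentrations) in the presence of 3.0uM nilutamide at 37C, 0% CO2.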

A short description of assay [11]: qHTS assay to identify small molecule agonists of the estrogen receptor beta (ER-beta) signaling pathway - cell viability counter screen (AID 1259380). Note: nearly all actives have a fitted effect of over 30% in size. Note: potency is the fitted concentration of half-maximal effect. In outline: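 Same-well viability counter screen. Cells: ER-beta-UAS-bla HEK293T, plated 6 hr before compound, in 2% charcoal-stripped FBS. Compound exposure 16 hr, 37C; viability by CellTiter-Glo luminescence after 30 min at room temperature.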

Assay [12] is described as follows: qHTS assay to identify small molecule antagonists of the estrogen receptor beta (ER-beta) signaling pathway - cell viability counter screen (AID 1259382). Note: series mostly up to about 92 µM; nearly all actives have a fitted effect of over 55% in size. Summed up: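 Following a 6 hr plating period, HEK293T cells carrying a UAS-driven beta-lactamase reporter under ER-beta control received compounds and 1nM E2 (final). After 16 hr at 37C and 2 hr substrate loading, CellTiter-Glo luminescence indicated viability.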

Assay [13] deals with Estrogen receptor (Homo sapiens) (UniProt P03372). As to the kind of experiment: qHTS assay to identify small molecule agonists of the estrogen receptor alpha (ER-alpha) signaling pathway in the presence of an antagonist (AID 1259383; calls by dose curve; note: top concentration of the series differs between compounds; nearly all actives have a fitted effect of over 15% in size). Summed up:
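Cells are hormone-deprived for 5 days (charcoal-stripped FBS, no phenol red), plated for 24hr, spiked with 10.0nM ICI-182,780, then dosed at 15 concentrations. After 22hr at 37C, ONE-Glo luminescence reports ERE-luciferase activity.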

Assay [14] in a line: qHTS assay to identify small molecule agonists or antagonists of the thyroid stimulating hormone receptor (TSHR) signaling pathway - wild type cell line counter screen (AID 1259384; calls by dose curve). In outline:
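Wild-type HEK293 cells were plated 18 h at 37 C/5% CO2, pin-dosed with compound plus Ro20-1724 medium, held 30 min at room temperature, then given cAMP-d2 and anti-cAMP-cryptate; fluorescence was read after 1 h. Fifteen concentrations, triplicate.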

Assay [15] has as its target Thyrotropin receptor (Homo sapiens) (UniProt P16473). The experiment in a line: qHTS assay to identify small molecule antagonists of the thyroid stimulating hormone receptor (TSHR) signaling pathway (AID 1259385; calls by dose curve; note: nearly all actives have a fitted effect of over 20% in size). In outline:
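TSHR-HEK293 cells were plated and held 18 h at 37C/5% CO2, then given compound plus Ro20-1724 and stimulated with TSH at 1.5 ng/mL final. After 30 min at room temperature, cAMP was detected with cAMP-d2/anti-cAMP-cryptate (1 h) by fluorescence.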

A short description of assay [16]: qHTS assay to identify small molecule phospholipidosis (PLD) inducers (AID 1259344; active = well fitted curve in the direction sought with a large enough effect; an effect the other way counts as inactive or inconclusive). Summed up: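 HepG2 cells on collagen I, attached 4 h at 37 C, were co-treated with compound and LipidTOX Red dye for 24 h at 37 C, then fixed with paraformaldehyde plus Hoechst 33342 and imaged by high-content microscopy for phospholipid accumulation.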
Assay [17] is described as follows: qHTS assay to identify small molecule HDAC inhibitors - cell viability counter screen (AID 1259365). Note: series mostly up to about 92 µM; nearly all actives have a fitted effect of over 50% in size. Summed up:
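To flag cytotoxic hits, 1,500 wild-type HCT-116 cells per well, plated the day before, receive test compounds for 2hr at 37 C before CellTiter-Glo reagent and a luminescence read.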

In assay [18] the target is Estrogen receptor beta (Homo sapiens) (UniProt Q92731). The experiment in a line: qHTS assay to identify small molecule agonists of the estrogen receptor beta (ER-beta) signaling pathway (AID 1259377; active = well fitted activation curve with a large enough effect in the signal ratio in the repeat runs, not every such curve was filed as active; the % refers to the signal ratio). In outline:
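Screening used GripTite ER-beta-UAS-bla cells held in 2% charcoal-stripped FBS medium. After overnight (16 hr) compound incubation at 37C, beta-lactamase activity was detected with a FRET substrate by fluorescence.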

The target is the same in assay [19]. The experiment in a line: qHTS assay to identify small molecule antagonists of the estrogen receptor beta (ER-beta) signaling pathway (AID 1259378; active = well fitted inhibition curve with a large enough effect in the signal ratio in the repeat runs, not every such curve was filed as active; the % refers to the signal ratio). In outline:
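ER-beta-UAS-bla HEK293T (GripTite) cells in 2% charcoal-stripped FBS medium were preincubated 6 hr at 37C, dosed with compound, then stimulated with 1 nM E2 (final) for 16 hr; beta-lactamase reporter read by B/G FRET fluorescence after 2 hr substrate loading.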

Assay [20] has as its target Androgen receptor (Homo sapiens) (UniProt P10275). The experiment in a line: qHTS assay to identify small molecule antagonists of the androgen receptor (AR) signaling pathway using the MDA cell line in the presence of 0.5 nM R1881 (AID 1259243). Note: nearly all actives have a fitted effect of over 50% in size. In outline:
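Steps: seed MDA-kb2 cells, incubate 5 hr at 37C; pin-transfer compounds in DMSO; add R1881 to 0.5 nM final; incubate 16 hr; add ONE-Glo, wait 30 min at room temperature; read luminescence.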

Values joined by “and” are separate entries in the source; they are usually repeats but may differ in a detail not shown here. Equal entries are not always repeated. Results filed as inconclusive are left out. Some structures have more than one record in an assay (separate samples or runs), and their calls can disagree. Active and inactive are the calls of the source. Unless noted, calls come from the whole dose curve; as a rule, active = well fitted curve in the direction sought with a large enough effect in the repeat runs; inconclusive = weak or mixed curves; inactive = no such curve, though single readings can be large; an effect the other way counts as inactive or inconclusive.

Estrogen receptor (Homo sapiens), sequence (P03372 whole entry, looked up): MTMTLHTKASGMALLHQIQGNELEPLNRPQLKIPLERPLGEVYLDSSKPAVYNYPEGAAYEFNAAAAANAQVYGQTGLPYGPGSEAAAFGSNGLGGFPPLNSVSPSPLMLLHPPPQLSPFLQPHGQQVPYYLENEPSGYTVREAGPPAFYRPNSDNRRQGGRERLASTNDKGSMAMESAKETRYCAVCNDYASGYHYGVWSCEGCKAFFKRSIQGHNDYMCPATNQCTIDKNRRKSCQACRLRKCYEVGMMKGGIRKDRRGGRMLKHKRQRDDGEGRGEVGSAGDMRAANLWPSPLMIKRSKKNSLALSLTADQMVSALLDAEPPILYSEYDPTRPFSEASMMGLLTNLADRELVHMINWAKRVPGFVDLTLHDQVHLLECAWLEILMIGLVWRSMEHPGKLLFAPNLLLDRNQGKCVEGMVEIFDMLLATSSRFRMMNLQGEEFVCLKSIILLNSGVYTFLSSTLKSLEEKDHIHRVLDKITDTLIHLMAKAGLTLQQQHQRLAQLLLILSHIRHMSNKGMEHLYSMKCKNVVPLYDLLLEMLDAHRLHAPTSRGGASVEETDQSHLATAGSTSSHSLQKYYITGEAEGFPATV
Thyrotropin receptor (Homo sapiens), sequence (P16473 whole entry, looked up): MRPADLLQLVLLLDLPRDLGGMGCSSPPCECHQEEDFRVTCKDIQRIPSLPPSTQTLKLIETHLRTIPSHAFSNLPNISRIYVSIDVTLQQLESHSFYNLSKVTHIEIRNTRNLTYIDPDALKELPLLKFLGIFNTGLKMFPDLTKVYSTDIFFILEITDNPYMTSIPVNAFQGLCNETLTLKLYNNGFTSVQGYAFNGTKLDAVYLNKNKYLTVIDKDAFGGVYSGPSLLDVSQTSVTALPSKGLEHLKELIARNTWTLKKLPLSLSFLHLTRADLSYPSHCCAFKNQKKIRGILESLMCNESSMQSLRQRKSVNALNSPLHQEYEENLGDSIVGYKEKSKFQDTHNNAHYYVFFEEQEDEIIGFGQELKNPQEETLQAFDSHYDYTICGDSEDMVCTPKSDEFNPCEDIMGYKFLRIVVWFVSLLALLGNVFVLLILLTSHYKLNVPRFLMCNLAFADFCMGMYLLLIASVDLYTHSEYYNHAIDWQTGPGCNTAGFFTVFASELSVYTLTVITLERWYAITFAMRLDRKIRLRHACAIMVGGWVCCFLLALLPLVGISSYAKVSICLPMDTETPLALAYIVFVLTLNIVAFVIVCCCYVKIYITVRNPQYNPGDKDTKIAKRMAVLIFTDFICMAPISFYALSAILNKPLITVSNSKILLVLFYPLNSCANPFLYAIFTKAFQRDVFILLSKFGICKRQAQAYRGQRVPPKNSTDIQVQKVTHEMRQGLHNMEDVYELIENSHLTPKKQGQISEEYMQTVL
Estrogen receptor beta (Homo sapiens), sequence (Q92731 whole entry, looked up): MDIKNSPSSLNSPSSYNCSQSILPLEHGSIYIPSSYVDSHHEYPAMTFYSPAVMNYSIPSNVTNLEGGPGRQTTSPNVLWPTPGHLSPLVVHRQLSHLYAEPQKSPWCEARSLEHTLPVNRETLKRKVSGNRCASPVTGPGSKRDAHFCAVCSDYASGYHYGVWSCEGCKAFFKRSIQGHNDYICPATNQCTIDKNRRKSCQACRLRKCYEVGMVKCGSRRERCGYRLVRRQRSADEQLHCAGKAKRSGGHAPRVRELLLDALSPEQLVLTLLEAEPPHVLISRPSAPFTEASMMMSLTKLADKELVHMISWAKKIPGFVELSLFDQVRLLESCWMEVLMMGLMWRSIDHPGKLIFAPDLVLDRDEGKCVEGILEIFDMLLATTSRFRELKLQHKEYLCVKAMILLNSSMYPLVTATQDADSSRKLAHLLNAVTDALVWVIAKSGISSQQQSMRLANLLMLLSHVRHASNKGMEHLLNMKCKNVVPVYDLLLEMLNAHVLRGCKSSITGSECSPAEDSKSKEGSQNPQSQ
Androgen receptor (Homo sapiens), sequence (P10275 whole entry, looked up): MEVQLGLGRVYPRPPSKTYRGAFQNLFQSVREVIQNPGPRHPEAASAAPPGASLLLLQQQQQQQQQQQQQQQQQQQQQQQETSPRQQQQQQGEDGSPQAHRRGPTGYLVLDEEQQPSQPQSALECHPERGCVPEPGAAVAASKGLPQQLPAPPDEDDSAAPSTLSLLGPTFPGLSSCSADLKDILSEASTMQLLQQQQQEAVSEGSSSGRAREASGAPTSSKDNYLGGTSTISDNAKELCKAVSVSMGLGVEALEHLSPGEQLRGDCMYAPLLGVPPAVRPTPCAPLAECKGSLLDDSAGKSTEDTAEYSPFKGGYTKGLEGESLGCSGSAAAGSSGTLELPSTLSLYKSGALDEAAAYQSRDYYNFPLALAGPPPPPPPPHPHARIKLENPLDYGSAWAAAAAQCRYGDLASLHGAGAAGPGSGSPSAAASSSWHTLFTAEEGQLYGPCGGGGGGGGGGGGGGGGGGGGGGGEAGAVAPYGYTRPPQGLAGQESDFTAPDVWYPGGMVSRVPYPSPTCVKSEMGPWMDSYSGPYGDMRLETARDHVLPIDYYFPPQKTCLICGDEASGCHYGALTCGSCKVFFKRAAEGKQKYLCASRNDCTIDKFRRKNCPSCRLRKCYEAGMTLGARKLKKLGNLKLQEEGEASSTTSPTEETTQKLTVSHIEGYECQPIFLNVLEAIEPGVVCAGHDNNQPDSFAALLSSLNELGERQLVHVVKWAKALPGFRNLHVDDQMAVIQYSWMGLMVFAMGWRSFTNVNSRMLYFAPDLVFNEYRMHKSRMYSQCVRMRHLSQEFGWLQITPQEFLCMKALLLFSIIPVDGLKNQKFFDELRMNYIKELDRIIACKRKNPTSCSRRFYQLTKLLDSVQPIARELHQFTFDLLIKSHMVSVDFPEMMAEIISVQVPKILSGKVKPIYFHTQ

Take `CCCCCCOC(C)=O`: the Potency result in assay [1], in [2], in [3], in [4], in assay [5] and in assay [6] was “inactive” each time. The Potency result in [7], in assay [9], in assay [10], in assay [12] and in assay [13] was “inactive” each time. For the same compound, the outcome in assay [8], in assay [14] and in assay [15] was inactive. In addition, the Potency entry in assay [11] was “inactive and 30.6 µM (active)”.
`CS(=O)(=O)c1ccc([C@@H](O)[C@@H](CO)NC(=O)C(Cl)Cl)cc1`: the Potency entry in [1], in [3], in [4], in [5], in assay [6] and in assay [7] was “inactive” each time. Also, the Potency entry in assay [9], in assay [10], in [11], in [12] and in assay [13] was “inactive” each time. Moreover, the compound was called inactive in assay [16], in assay [17] and in assay [8].
As to `CC1(C)O[C@@H]2C[C@H]3[C@@H]4C[C@H](F)C5=CC(=O)CC[C@]5(C)[C@H]4[C@@H](O)C[C@]3(C)[C@]2(C(=O)CO)O1`, the Potency in [1] is 49 µM (active) and inactive. Besides, the Potency result in assay [3], in [4], in assay [5], in [6], in assay [7] and in assay [9] was “inactive” each time. In addition, the Potency result in [18], in assay [19], in assay [10], in assay [11], in assay [12] and in assay [13] was “inactive” in each case. Moreover, the compound was called inactive in [16], in [17], in assay [8], in assay [14] and in assay [15].
For the compound `CC(C)Cc1ccccc1`, the Potency result in assay [1], in [2], in assay [3], in assay [4], in [5] and in assay [6] was “inactive” each time. In addition, the Potency entry in assay [7], in [9], in assay [10], in assay [11], in assay [12] and in assay [13] was “inactive” throughout. The compound was classed as inactive in assay [8], in assay [14] and in [15].
Consider `Cc1ccc(C(=O)O)o1`, for which the Potency result in [1], in assay [2], in assay [3], in [5], in [6] and in [7] was “inactive” in each case. The Potency entry in [9], in assay [18], in assay [19], in [10], in [11] and in assay [12] was “inactive” each time. For the same compound, the compound was classed as inactive in assay [17], in [8], in [14] and in assay [15].
As for `c1ccc2[nH]cnc2c1`, the Potency result in [1], in assay [2], in assay [3], in [5], in [6] and in [7] was “inactive” in each case. For the same compound, the Potency entry in [9], in assay [10], in assay [11] and in assay [12] was “inactive” in each case. The result in assay [17] and in assay [8] was inactive.
In the case of `OCCOCCOCCOCCO`, the Potency result in assay [1], in assay [2], in assay [3], in assay [4], in assay [5] and in assay [6] was “inactive” throughout. Moreover, the Potency result in assay [7], in assay [9], in assay [18], in assay [19], in assay [11] and in assay [12] was “inactive” in each case. For the same compound, the Potency entry in [13] was “inactive”. Further, the outcome in assay [8], in [14] and in assay [15] was inactive.
In the case of `CC(=O)CCc1ccccc1`, the Potency entry in assay [1], in assay [2], in [3], in assay [5], in assay [6] and in assay [7] was “inactive” in each case. In addition, the Potency entry in [9], in assay [18], in assay [19], in [11] and in assay [12] was “inactive” each time. Besides, the outcome in assay [17], in assay [8], in [14] and in [15] was inactive.
Consider `Cc1cc(NS(=O)(=O)c2ccc(N)cc2)no1`, for which the Potency entry in [1], in [2], in assay [3], in [5], in assay [6] and in assay [7] was “inactive” in each case. Further, the Potency entry in [9], in [18], in assay [11] and in assay [12] was “inactive” throughout. Besides, the compound was called inactive in [16], in assay [17], in assay [8] and in assay [14].
With `O=[N+]([O-])c1cc(N(CCO)CCO)ccc1NCCO`, the Potency result in assay [1], in [6], in [7], in [9], in assay [18] and in assay [19] was “inactive” each time. In addition, the Potency result in assay [11], in assay [12] and in assay [13] was “inactive” in each case. Also, the Potency in [2] was 34.4 µM (active); in assay [10], 54.4 µM (active) and 30.6 µM (active). Moreover, the outcome in [20] and in [8] was inactive.
For the compound `CC#C[C@]1(O)CC[C@H]2[C@@H]3CCC4=CC(=O)CCC4=C3[C@@H](c3ccc(N(C)C)cc3)C[C@@]21C`, the Potency result in assay [1], in [2], in assay [3], in assay [5], in assay [6] and in assay [7] was “inactive” throughout. Also, the Potency result in assay [18], in [10], in assay [12] and in assay [13] was “inactive” each time. The outcome in [16], in assay [17], in assay [8], in assay [14] and in assay [15] was inactive.
Consider `O=C(O)c1ccc([N+](=O)[O-])cc1`, for which the Potency entry in assay [1], in assay [2], in assay [3], in assay [5], in [6] and in [7] was “inactive” in each case. The Potency result in assay [9], in assay [18], in [19], in assay [10], in [11] and in [12] was “inactive” in each case. In addition, the call in [8] was inactive.
